Experiment [1] in a line: qHTS assay to identify aromatase inhibitors - cell viability counter screen (AID 743084).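 Note: cells stimulated with testosterone during compound exposure; nearly all actives have a fitted effect of over 55% in size.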
Experiment [2] concerns the target Aryl hydrocarbon receptor (Homo sapiens) (UniProt P35869). As to the kind of experiment: qHTS assay to identify small molecule that activate the aryl hydrocarbon receptor (AhR) signaling pathway (AID 743085).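 For activation: HG2L7.5c1 human HepG2 liver cells with stably integrated DRE-driven firefly reporter; series mostly up to about 70 µM.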 Note: nearly all actives have a fitted effect of over 15% in size. Note: potency is the fitted concentration of half-maximal effect. Summed up:
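Steps: seed HepG2-AhR-luc cells; allow 5 h at 37C; pin-transfer test compound or vehicle; incubate 24 h at 37C; add viability dye (30 min, 37C) and read fluorescence; add luciferase substrate (30 min, RT) and read luminescence.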

A short description of experiment [3]: qHTS assay to identify small molecule that activate the aryl hydrocarbon receptor (AhR) signaling pathway - cell viability counter screen (AID 743086).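 Note: HepG2 liver cells carrying the AhR DRE luciferase reporter; series mostly up to about 70 µM; nearly all actives have a fitted effect of over 45% in size.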 The essentials: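 HepG2-AhR-luc (HG2L7.5c1) cells, 4000/well, treated 24 h at 37 C with compound; viability measured as CellTiter-Fluor fluorescence after 30 min in the same wells as the luciferase read.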
(In general: In qHTS, concentration-response curves come from the screen itself.)

Experiment [4] concerns the target Peroxisome proliferator-activated receptor gamma (Homo sapiens) (UniProt P37231). Kind of experiment: qHTS assay to identify small molecule agonists of the peroxisome proliferator-activated receptor gamma (PPARg) signaling pathway (AID 743094; active = well fitted activation curve with a large enough effect in the signal ratio in the repeat runs, not every such curve was filed as active; the % refers to the signal ratio). The essentials: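 Agonism was assessed in a beta-lactamase reporter system, HEK293H cells with a stably integrated UAS-bla construct under PPARg control; the 17 h treatment at 37C preceded a 1 h room-temperature FRET substrate read.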

Experiment [5] has the same target. As to the kind of experiment: qHTS assay to identify small molecule antagonists of the peroxisome proliferator-activated receptor gamma (PPARg) signaling pathway (AID 743191; calls by dose curve; note: series mostly up to about 63 µM; nearly all actives have a fitted effect of over 30% in size). Summed up: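 GeneBLAzer PPARg UAS-bla HEK293H cells, 5 h post-plating, exposed to compounds 17 h at 37C. LiveBLAzer B/G FRET substrate added for 1 h at room temperature; beta-lactamase reporter read by fluorescence intensity.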

Experiment [6] is described as follows: qHTS assay to identify small molecule antagonists of the peroxisome proliferator-activated receptor gamma (PPARg) signaling pathway - cell viability counter screen (AID 743194). Note: nearly all actives have a fitted effect of over 55% in size. Summed up:
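Cytotoxicity counter screen in PPARg-bla HEK293H cells, same wells as reporter assay. Compounds plus 50 nM rosiglitazone (final) for 17 h at 37 C, then viability read by CellTiter-Glo luminescence.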

A short description of experiment [7]: qHTS assay for small molecule agonists of the antioxidant response element (ARE) signaling pathway (AID 743202; active = well fitted activation curve with a large enough effect in the signal ratio in the repeat runs, not every such curve was filed as active; the % refers to the signal ratio; note: potency is the fitted concentration of half-maximal effect). The essentials:
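HepG2 ARE-bla cells; 16 h treatment at 37 C; FRET-based beta-lactamase fluorescence read after 2 h substrate incubation at room temperature.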

A short description of experiment [8]: qHTS assay for small molecule agonists of the antioxidant response element (ARE) signaling pathway - cell viability counter screen (AID 743203; calls by dose curve; note: nearly all actives have a fitted effect of over 55% in size). Summed up:
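ATP content via CellTiter-Glo luminescence served as the viability measure. Cells: ARE-bla HepG2, 2,000 per well. Exposure: 16 hrs, 37C/5% CO2.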

The nature of experiment [9]: qHTS assay for small molecule activators of the heat shock response signaling pathway - cell viability counter screen (AID 743209). Note: nearly all actives have a fitted effect of over 50% in size. The essentials: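 Compounds dissolved in DMSO were added to overnight-plated HSE-bla HeLa cells and left 5 h at 37 C. Cell viability was quantified by luminescence using CellTiter-Glo.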
A short description of experiment [10]: qHTS assay for small molecule activators of the heat shock response signaling pathway (AID 743210; active = well fitted activation curve with a large enough effect in the signal ratio in the repeat runs, with a control signal flat, not every such curve was filed as active; the % refers to the signal ratio;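 note: HeLa cells with beta-lactamase reporter driven by heat shock elements; series mostly up to about 63 µM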). The essentials:
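Following overnight attachment, HSE-bla HeLa cells received test compounds for 5 h at 37 C; beta-lactamase activity was then detected via FRET substrate fluorescence.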

Experiment [11] in a line: qHTS assay to identify small molecule agonists of the peroxisome proliferator-activated receptor delta (PPARd) signaling pathway - cell viability counter screen (AID 743211). Note: nearly all actives have a fitted effect of over 55% in size. The essentials: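 Viability of GeneBLAzer PPARd UAS-bla HEK293H cells was assessed after 17 h compound incubation at 37C, using CellTiter-Glo reagent added after the reporter read and luminescence recorded 30 min later.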

Experiment [12] can be described thus: qHTS assay to identify small molecule antagonists of the peroxisome proliferator-activated receptor delta (PPARd) signaling pathway - cell viability counter screen (AID 743213). Note: nearly all actives have a fitted effect of over 50% in size. The essentials: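 Same-well viability: cells pre-incubated 5 h, dosed with compound plus 300 nM L165041, kept 17 h at 37 C, FRET substrate 2 h RT, then CellTiter-Glo 30 min RT and luminescence.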

The target in experiment [13] is Bile acid receptor (Homo sapiens) (UniProt Q96RI1). As to the kind of experiment: qHTS assay to identify small molecule antagonists of the farnesoid-X-receptor (FXR) signaling pathway (AID 743217; active = well fitted inhibition curve with a large enough effect in the signal ratio in the repeat runs, not every such curve was filed as active; the % refers to the signal ratio). The essentials:
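Test compounds are pin-transferred onto FXR-bla HEK 293T cells, then chenodeoxycholic acid is added at 50 uM final. After 16 h at 37 °C, LiveBLAzer B/G substrate is applied for 2 h at room temperature and fluorescence read.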

Experiment [14] is described as follows: qHTS assay to identify small molecule agonists of the farnesoid-X-receptor (FXR) signaling pathway - cell viability counter screen (AID 743218). Note: nearly all actives have a fitted effect of over 45% in size. Summed up: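 Quantitative HTS counter screen measuring ATP-based viability via CellTiter-Glo luminescence in HEK 293T cells carrying a UAS-driven beta-lactamase reporter, after 16 h compound exposure at 37 C.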
Experiment [15] concerns the target Bile acid receptor (Homo sapiens) (UniProt Q96RI1). Kind of experiment: qHTS assay to identify small molecule agonists of the farnesoid-X-receptor (FXR) signaling pathway (AID 743220; active = well fitted activation curve with a large enough effect in the signal ratio in the repeat runs, not every such curve was filed as active; the % refers to the signal ratio). Summed up:
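FXR-UAS-bla HEK 293T cells carrying a UAS-driven beta-lactamase reporter were plated for 5 h at 37C/5% CO2, then exposed to DMSO-dissolved Tox21 10K compounds for 16 h at 37C. A LiveBLAzer B/G FRET substrate was loaded for 2 h at room temperature before fluorescence reading.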

Experiment [16] in a line: qHTS assay to identify small molecule antagonists of the farnesoid-X-receptor (FXR) signaling pathway - cell viability counter screen (AID 743221; active = well fitted cell-killing curve with a large enough effect in the repeat runs, not every such curve was filed as active; note: nearly all actives have a fitted effect of over 50% in size). The essentials: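 Quantitative HTS of the Tox21 10K library run in parallel with the beta-lactamase reporter read. HEK 293T cells carrying a UAS-driven bla reporter got compound and 50 uM CDCA (final) for 16 h; ATP-based luminescence followed.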

Experiment [17] addresses Vitamin D3 receptor (Homo sapiens) (UniProt P11473). As to the kind of experiment: qHTS assay to identify small molecule agonists of the vitamin D receptor (VDR) signaling pathway (AID 743222; calls by dose curve). The essentials: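 Tox21 cell reporter format: VDR-bla line, 16 h compound exposure in 5% CO2 at 37C, then fluorescence intensity after 2 h with LiveBLAzer B/G FRET substrate.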
Experiment [18] concerns the target Peroxisome proliferator-activated receptor delta (Homo sapiens) (UniProt Q03181). Kind of experiment: qHTS assay to identify small molecule agonists of the peroxisome proliferator-activated receptor delta (PPARd) signaling pathway (AID 743212; calls by dose curve). Summed up:
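Tox21 library screened in GeneBLAzer PPARd UAS-bla HEK293H cells. After compound treatment at 37 C, a FRET-based beta-lactamase substrate was applied for 2 h and fluorescence recorded.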

Experiment [19] shares this target. As to the kind of experiment: qHTS assay to identify small molecule antagonists of the peroxisome proliferator-activated receptor delta (PPARd) signaling pathway (AID 743215; active = well fitted inhibition curve with a large enough effect in the signal ratio in the repeat runs, not every such curve was filed as active; the % refers to the signal ratio;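 note: cells stimulated with agonist L165041 at 300 nM final during compound exposure; series mostly up to about 62 µM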). Summed up: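 Here, a reporter line (HEK293H, beta-lactamase under a UAS) measures PPARd signaling. Compounds are tested against agonist L165041 at 300 nM final concentration over 17 h at 37 C, with fluorescence read after substrate.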

The record followed here is PubChem BioAssay (Tox21).

Each structure is given as a SMILES string. Values joined by “and” are separate entries in the source; they are usually repeats but may differ in a detail not shown here. Equal entries are not always repeated. Inconclusive results are not listed. Active and inactive are the calls of the source. Unless noted, calls come from the whole dose curve; as a rule, active = well fitted curve in the direction sought with a large enough effect in the repeat runs; inconclusive = weak or mixed curves; inactive = no such curve, though single readings can be large; an effect the other way counts as inactive or inconclusive.

Peroxisome proliferator-activated receptor delta (Homo sapiens), sequence (Q03181 whole entry, looked up): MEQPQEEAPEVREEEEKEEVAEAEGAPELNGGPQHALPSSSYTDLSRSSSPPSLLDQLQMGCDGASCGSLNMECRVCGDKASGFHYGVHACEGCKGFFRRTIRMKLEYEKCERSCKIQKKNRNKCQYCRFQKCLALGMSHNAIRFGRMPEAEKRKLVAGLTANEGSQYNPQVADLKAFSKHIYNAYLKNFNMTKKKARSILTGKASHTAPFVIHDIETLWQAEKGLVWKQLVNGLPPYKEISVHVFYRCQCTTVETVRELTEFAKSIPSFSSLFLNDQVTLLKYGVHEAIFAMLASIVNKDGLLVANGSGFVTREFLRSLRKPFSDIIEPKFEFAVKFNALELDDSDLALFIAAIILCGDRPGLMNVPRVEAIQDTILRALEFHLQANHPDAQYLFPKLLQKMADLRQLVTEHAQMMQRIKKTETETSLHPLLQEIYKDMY
Vitamin D3 receptor (Homo sapiens), sequence (P11473 whole entry, looked up): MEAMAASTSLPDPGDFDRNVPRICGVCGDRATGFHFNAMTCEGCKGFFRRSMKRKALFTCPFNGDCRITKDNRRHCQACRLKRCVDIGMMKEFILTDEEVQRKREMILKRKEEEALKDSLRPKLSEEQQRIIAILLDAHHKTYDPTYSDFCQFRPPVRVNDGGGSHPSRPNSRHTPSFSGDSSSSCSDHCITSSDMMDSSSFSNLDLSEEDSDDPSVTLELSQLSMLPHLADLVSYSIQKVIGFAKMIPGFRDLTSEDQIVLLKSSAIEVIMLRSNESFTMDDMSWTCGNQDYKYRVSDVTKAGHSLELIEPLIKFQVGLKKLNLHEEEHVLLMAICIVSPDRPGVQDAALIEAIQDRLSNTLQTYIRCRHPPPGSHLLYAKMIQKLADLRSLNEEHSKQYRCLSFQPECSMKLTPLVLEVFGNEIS
Aryl hydrocarbon receptor (Homo sapiens), sequence (P35869 whole entry, looked up): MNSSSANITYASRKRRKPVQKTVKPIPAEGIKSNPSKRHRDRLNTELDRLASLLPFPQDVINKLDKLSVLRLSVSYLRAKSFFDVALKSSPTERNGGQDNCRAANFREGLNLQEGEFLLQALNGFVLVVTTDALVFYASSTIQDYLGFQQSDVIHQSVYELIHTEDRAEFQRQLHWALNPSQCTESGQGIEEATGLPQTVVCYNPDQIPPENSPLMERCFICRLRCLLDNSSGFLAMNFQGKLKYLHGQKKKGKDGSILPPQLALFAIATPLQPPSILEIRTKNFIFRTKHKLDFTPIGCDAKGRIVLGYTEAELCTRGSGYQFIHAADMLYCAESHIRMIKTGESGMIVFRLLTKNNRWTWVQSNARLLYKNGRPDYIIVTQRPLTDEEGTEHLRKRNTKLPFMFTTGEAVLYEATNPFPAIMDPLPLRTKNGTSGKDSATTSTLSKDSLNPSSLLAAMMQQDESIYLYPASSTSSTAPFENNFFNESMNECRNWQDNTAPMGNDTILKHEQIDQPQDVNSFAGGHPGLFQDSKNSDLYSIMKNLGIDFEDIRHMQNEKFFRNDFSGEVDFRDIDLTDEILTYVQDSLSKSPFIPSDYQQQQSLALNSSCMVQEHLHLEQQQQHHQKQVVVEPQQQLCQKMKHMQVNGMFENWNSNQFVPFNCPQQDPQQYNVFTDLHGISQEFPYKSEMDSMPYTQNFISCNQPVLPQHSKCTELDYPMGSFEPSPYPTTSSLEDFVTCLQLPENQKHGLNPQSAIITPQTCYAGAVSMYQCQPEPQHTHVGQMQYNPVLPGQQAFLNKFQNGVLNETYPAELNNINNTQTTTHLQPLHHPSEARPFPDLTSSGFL
Peroxisome proliferator-activated receptor gamma (Homo sapiens), sequence (P37231 whole entry, looked up): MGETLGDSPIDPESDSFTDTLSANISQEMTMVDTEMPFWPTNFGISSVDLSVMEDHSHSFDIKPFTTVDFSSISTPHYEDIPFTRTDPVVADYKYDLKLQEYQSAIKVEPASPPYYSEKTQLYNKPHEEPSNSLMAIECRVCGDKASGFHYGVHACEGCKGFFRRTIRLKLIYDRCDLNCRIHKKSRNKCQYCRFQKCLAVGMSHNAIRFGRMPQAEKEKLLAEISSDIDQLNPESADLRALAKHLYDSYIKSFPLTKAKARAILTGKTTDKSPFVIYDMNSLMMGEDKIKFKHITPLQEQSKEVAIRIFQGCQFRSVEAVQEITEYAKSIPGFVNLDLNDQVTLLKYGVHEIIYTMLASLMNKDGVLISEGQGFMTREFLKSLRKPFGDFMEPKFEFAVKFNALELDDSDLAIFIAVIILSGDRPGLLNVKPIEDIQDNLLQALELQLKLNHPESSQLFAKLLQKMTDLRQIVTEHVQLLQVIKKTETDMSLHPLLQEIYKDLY
Bile acid receptor (Homo sapiens), sequence (Q96RI1 whole entry, looked up): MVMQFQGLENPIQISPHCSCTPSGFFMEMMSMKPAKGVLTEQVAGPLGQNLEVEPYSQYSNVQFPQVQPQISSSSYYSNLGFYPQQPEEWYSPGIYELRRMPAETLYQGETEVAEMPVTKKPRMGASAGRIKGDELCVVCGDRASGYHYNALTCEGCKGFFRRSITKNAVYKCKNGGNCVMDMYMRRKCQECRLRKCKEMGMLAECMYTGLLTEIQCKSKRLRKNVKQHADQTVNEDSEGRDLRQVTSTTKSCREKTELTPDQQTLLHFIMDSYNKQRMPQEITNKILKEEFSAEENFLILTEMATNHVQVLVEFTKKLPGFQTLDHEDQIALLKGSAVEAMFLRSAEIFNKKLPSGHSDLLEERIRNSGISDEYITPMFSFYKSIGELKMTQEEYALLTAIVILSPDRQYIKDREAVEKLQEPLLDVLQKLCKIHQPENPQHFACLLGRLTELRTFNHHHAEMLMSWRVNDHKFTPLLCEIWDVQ

Regarding `CCOc1ccc(NC(C)=O)cc1`, the Potency entry in [1], in experiment [2], in experiment [3], in experiment [4], in experiment [5] and in [6] was “inactive” each time. The Potency result in experiment [7], in experiment [8], in experiment [9], in experiment [11], in [12] and in [13] was “inactive” throughout. In addition, the Potency entry in [14], in experiment [16] and in experiment [17] was “inactive” in each case. Moreover, the outcome in experiment [10] and in [15] was inactive.
Turning to `O=C1NC(=O)C(c2ccccc2)(c2ccccc2)N1`, the Potency result in experiment [1], in [2], in experiment [3], in [4], in experiment [5] and in [6] was “inactive” throughout. Also, the Potency result in experiment [7], in experiment [8], in [9], in experiment [11], in experiment [18] and in experiment [12] was “inactive” each time. Besides, the Potency entry in experiment [19], in experiment [14] and in experiment [16] was “inactive” in each case. The molecule was called inactive in experiment [10].
As for `Cc1ncc([N+](=O)[O-])n1CCO`, the Potency result in experiment [1], in experiment [2], in [3], in experiment [4], in [5] and in [6] was “inactive” throughout. For the same molecule, the Potency result in [7], in experiment [8], in experiment [9], in experiment [11], in [18] and in experiment [12] was “inactive” throughout. For the same molecule, the Potency result in [19], in experiment [14] and in [16] was “inactive” throughout. For the same molecule, the molecule was called inactive in experiment [10].
`CC(=O)C(=O)O`: the Potency entry in experiment [1], in [2], in experiment [3], in experiment [4], in experiment [5] and in experiment [6] was “inactive” throughout. Moreover, the Potency entry in [7], in [8], in [9], in [11], in experiment [18] and in experiment [12] was “inactive” in each case. The Potency entry in experiment [19], in [14], in experiment [16] and in [17] was “inactive” each time. Moreover, in [10], the call was inactive.
Consider `CC(C)C(=O)Nc1ccc([N+](=O)[O-])c(C(F)(F)F)c1`, for which the Potency result in [1], in experiment [2], in [3], in experiment [4], in experiment [5] and in [6] was “inactive” each time. In addition, the Potency result in experiment [8], in experiment [9], in experiment [11], in experiment [12], in [13] and in [14] was “inactive” each time. The Potency result in experiment [16] is “inactive”. Further, the Potency in [7] was 19.3 µM (active) and 23.7 µM (active). Also, the molecule was called inactive in [10] and in experiment [15].
On to `Nc1c2c(nc3ccccc13)CCCC2`, for which the Potency result in experiment [1], in [3], in experiment [4], in experiment [5], in experiment [6] and in experiment [7] was “inactive” in each case. In addition, the Potency result in experiment [8], in experiment [9], in experiment [11], in experiment [12], in [14] and in experiment [16] was “inactive” throughout. Besides, the Potency in experiment [2] was 4.86 µM (active) and 61.1 µM (active). Besides, in experiment [10], the molecule was classed as inactive.
Regarding `CCCc1cc(=O)[nH]c(=S)[nH]1`, the Potency entry in [1], in [2], in [3], in experiment [4], in [5] and in experiment [6] was “inactive” each time. For the same molecule, the Potency result in experiment [7], in experiment [8], in experiment [9], in experiment [11], in experiment [18] and in [12] was “inactive” each time. Further, the Potency entry in experiment [19], in experiment [14] and in [16] was “inactive” throughout. Besides, the call in [10] was inactive.
